# From PubChem BioAssay (NCATS)
# Values without a mark were called inactive. Calls come from the whole dose curve; as a rule, active = well fitted inhibition curve with a large enough effect; inconclusive = small, poorly fitted or top-dose-only effect; inactive = flat fitted curve, though single readings scatter.
# Target: DNA polymerase III PolC-type (Bacillus subtilis (strain 168)) (UniProt P13267)
# Assay: qHTS Validation Assay for the Inhibitors of DNA Replication in Gram-Positive Bacteria (AID 485295);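 note: reconstituted holoenzyme with PolC plus beta clamp SSB and primase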
# Details: Gram-positive bacterial DNA replication assay; series mostly up to 57.1 µM; activity change, negative = inhibition: at the top concentration
# Procedure: B Subtilis DNA polymerase III holoenzyme complex was assayed for DNA production by fluorescent detection of the double-stranded DNA product with PicoGreen dye. The holoenzyme complex was reconstituted from the following purified protein components: DNA Polymerase III, beta subunit processivity factor, SSB single-stranded DNA binding protein, and Primase. Single-stranded, circular M13Gori was used as a substrate with dNTPs and NTPs also supplied to the substrate reagent. Compounds from the NCGC collection were incubated with the holoenzyme mixture for […] at room temperature to allow binding to occur, and then the reaction was started by the addition of substrate. After 30 min incubation at room temperature, PicoGreen solution containing EDTA was added to stop the reaction and to visualize the double-stranded DNA produced. Reaction progress was measured in a ViewLux CCD imager in fluorescence intensity mode by using 480 nm excitation and 540 nm emission filter set.
# 1. Thaw screening compounds.
# 2. Label assay plates. Prepare pipette tips, reagent reservoirs, buffers and controls.
# 1. Thaw Enzymes, DNA template, Nucleotides and PicoGreen dye concentrate. Thawed enzymes are stable on ice for ~1
# week. Other thawed components are stable indefinitely.
# 2. Prepare sufficient quantities of Enzyme, Substrate and PicoGreen Quench mixes (according to Table II). For the number of
# compound plates being screened.
# 3. Ensure that the tip wash station reservoirs have clean water and turn on recirculating chiller so that the chilled deck position
# 1. Load 2 uL of EDTA controls (250 mM, Background, 100 % inhibition) and 2 uL of DMSO controls (Negative control, 0%
# inhibition) in the screening plates (flat-bottomed black 384-well polypropylene, Greiner Bio-one).
# 2. Place Enzyme mix reservoir on the chiller position of the liquid handler deck. Make sure that chiller will maintain
# temperature of Enzyme mix at 4degC. Substrate mix and PicoGreen Quench can be stored at room temp.
# 3. Program liquid handling robotics to dispense 18 uL of Enzyme mix into assay plates. Wash tips.
# 4. Aspirate and dispense 2 uL of compound from compound plates, mix and Incubate at room temperature for 10 minutes.
# 5. Aspirate 5 ul of Substrate mix, dispense into assay plates and mix by pipetting. Wash tips.
# 6. Incubate at room temperature (21 +/- 1 deg C) for 20 minutes.
# 7. Quench reactions by addition of 25 uL PicoGreen Quench mix and mix by pipetting (using HTS robotics or bulk reagent
# dispenser such as a Multidrop or uFill). Keep plates in the dark or stacked until ready to read fluorescence.
# 8. Read fluorescence intensity of plates on plate reader using "Fluorescein (Ex 485 nm/ Em 535 nm, 0.1s)" setting.
# DNA polymerase III PolC-type (Bacillus subtilis (strain 168)), sequence (P13267 whole entry, looked up): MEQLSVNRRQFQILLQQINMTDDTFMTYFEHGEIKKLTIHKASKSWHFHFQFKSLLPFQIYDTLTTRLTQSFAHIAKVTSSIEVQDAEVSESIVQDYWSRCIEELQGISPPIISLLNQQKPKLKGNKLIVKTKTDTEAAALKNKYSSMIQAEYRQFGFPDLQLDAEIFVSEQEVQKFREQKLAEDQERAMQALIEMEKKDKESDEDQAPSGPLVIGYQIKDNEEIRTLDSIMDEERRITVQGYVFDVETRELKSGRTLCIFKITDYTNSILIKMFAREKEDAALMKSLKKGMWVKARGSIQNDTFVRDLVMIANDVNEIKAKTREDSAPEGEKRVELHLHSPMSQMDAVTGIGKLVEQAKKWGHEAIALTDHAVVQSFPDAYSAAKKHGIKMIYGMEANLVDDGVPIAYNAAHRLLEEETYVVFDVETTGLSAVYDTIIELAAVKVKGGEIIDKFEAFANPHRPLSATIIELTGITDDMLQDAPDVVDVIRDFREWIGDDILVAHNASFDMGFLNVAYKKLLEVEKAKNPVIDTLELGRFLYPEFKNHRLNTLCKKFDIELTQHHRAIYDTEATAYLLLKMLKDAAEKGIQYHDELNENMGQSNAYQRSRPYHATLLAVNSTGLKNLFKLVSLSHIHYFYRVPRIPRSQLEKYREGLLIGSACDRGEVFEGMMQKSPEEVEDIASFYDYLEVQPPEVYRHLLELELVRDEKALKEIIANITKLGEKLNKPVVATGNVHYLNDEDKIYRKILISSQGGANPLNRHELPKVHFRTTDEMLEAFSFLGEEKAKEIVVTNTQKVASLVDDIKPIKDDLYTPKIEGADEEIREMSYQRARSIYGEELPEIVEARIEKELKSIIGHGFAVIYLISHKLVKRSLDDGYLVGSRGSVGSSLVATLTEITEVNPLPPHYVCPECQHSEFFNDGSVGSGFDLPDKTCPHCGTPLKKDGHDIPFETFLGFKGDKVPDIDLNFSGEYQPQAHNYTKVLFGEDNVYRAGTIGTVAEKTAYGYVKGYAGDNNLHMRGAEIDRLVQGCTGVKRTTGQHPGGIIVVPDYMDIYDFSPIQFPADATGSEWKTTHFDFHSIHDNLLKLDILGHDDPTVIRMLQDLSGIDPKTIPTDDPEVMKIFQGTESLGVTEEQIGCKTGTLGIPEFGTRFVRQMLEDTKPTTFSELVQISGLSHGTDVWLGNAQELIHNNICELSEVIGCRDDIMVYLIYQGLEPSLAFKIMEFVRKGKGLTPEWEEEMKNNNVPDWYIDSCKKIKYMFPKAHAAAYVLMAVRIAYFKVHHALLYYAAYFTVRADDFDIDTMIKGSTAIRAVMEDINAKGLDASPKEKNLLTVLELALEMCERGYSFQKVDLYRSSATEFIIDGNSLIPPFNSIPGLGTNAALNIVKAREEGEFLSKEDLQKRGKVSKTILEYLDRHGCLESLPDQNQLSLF
row,SMILES,"activity change, negative = inhibition [%]"
1,Oc1ccc(C2CNCc3sccc32)cc1O (stereo not given),0.944
2,CCN1/C(=C/C(C)=O)Sc2ccc(OC)cc21,3.3
3,CO/S(=N\S(=O)(=O)c1ccc(Cl)cc1)c1ccc([N+](=O)[O-])cc1 (stereo not given),1.42
4,CC(=O)/C=C1\C(=O)N(C)c2ccccc21,-9.4
5,NCCCCCCCCCCN,2.14
6,CO/N=C(\C(=O)N[C@@H]1C(=O)N2C(C(=O)O)=C(COC(C)=O)CS[C@H]12)c1csc(N)n1,4.33
7,OC[C@H]1O[C@@H](n2cnc3c(NC4CCCC4)ncnc32)[C@H](O)[C@@H]1O,-5.31
8,CC(C)NCC(O)COc1cccc2ccccc12 (stereo not given),4.54
9,O=C(O)CC1CC(c2ccccc2)=NO1 (stereo not given),-7.67
10,O=C(/C=C/c1ccc(O)c(O)c1)OCCc1ccccc1,-14.1
11,NC[C@H]1O[C@@H](n2cnc3c(N)ncnc32)[C@H](O)[C@@H]1O,-3.92
12,CC(=O)N[C@H](C(=O)O)C(C)(C)SN=O,7.43
13,COc1ccccc1N1CCN(CCCCNS(=O)(=O)c2cccc3c(N(C)C)cccc23)CC1,-5.21
14,NO,-2.14
15,O=P(O)(O)C(Cl)(Cl)P(=O)(O)O,-3.26
16,O=C(O)CC1CCCc2ccccc2C1O (stereo not given),5.16
17,c1ccc(-c2ccccn2)nc1,-3.96
18,CCCn1c(=O)c2[nH]c(-c3ccc(OCC(=O)NCCN)cc3)nc2n(CCC)c1=O,-8.45
19,NCC1OC(O[C@H]2[C@H](O)[C@@H](OC3C(O)C(N)CC(N)C3OC3OC(CO)C(O)C(O)C3N)O[C@@H]2CO)C(N)C(O)C1O (stereo not given in full),0.335
20,CC1(C)CCC=[N+]1[O-],-4.22

row,SMILES,"activity change, negative = inhibition [%]"
1,O=C(/C=C/c1ccc(O)cc1)c1ccc(O)cc1O,-3.85
2,O=C(O)CC[C@@H](C(=O)O)N1C(=O)c2ccccc2C1=O,-3.1
3,N#C/C(=C\c1ccc(-c2cc(Cl)ccc2Cl)o1)C(=O)Nc1cccc2ncccc12,-3.15
4,Nc1ncnc2c1ncn2[C@@H]1O[C@H](COP(=O)(O)CP(=O)(O)OP(=O)(O)O)[C@@H](O)[C@H]1O,4.72
5,COc1cc2nc(N3CCN(C(=O)OCc4ccccc4)C(C(=O)NC(C)(C)C)C3)nc(N)c2cc1OC (stereo not given),1.75
6,Cn1ncc(S(=O)(=O)Cc2ccccc2)c(Br)c1=O,-1.59
7,C=CC(N)CCC(=O)O (stereo not given),-5.91
8,COc1ccc2c(c1)CCC1C2CC[C@@]2(C)C1CC[C@@H]2NCCCCCCN1C(=O)CCC1=O (stereo not given in full),1.35
9,CN1CCc2ccccc2Cc2[nH]c3ccccc3c2CC1,1.16
10,Oc1ccccc1O,2.42
11,O=C(O)[C@@H]1C[C@H](C(=O)O)N1,-5.66
12,Nc1nc(Nc2ccccc2)nc2c1ncn2[C@@H]1O[C@H](CO)[C@@H](O)[C@H]1O,0.316
13,CN1C2CCC1CC(OC(=O)C(O)c1ccccc1)C2 (stereo not given),3.09
14,NCCSSCCN,2.94
15,Cc1ccc(O)c(N=Nc2ccccc2)n1,-6.04
16,OC[C@H]1O[C@@H](n2cnc3c(NC4CCCCC4)ncnc32)[C@H](O)[C@@H]1O,-4.64
17,Clc1ccc(N2CCN(Cc3cc4ccccn4n3)CC2)cc1,3.92
18,C[N+]1(C)CCC(OC(=O)C(c2ccccc2)c2ccccc2)CC1,-6.3
19,CN(C)CCCO[C@@H]1[C@H]2OC(C)(C)O[C@H]2O[C@@H]1[C@H](O)CO,7.53
20,NC(=O)C1=CN(C2OC(COP(=O)(O)OP(=O)(O)OC[C@H]3O[C@@H](n4cnc5c(N)ncnc54)[C@H](OP(=O)(O)O)[C@@H]3O)C(O)C2O)C=CC1 (stereo not given in full),-4.62
